Measurements published in paper doi:10.1101/2024.03.05.583629.

Assays:
[1] = biological target: pT7_6His-AlfaTag-HOXD13 (human, UniProt P35453 263-343); assay: PADIT-seq; details: dsDNA, one strand shown
[2] = biological target: pT7_6His-AlfaTag-ZIF268 (human, UniProt P18146 335-423); assay: PADIT-seq; details: dsDNA, one strand shown

Chain of pT7_6His-AlfaTag-HOXD13 (P35453 263-343): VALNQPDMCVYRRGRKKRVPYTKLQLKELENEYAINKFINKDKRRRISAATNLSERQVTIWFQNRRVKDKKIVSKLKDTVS

| Sequence | binding signal [1] | binding signal [2] |
| --- | --- | --- |
| CTCGAGGATATCAAGATCTGGCCTCGGCCGCCTAAAAGGAACCTCTAGCTAGCCGACTCACTATAGGGATAATCGCCCTGAGCAAAGACC | -0.524 ± 0.115 log2FC | 0.0248 ± 0.0968 log2FC |
| CTCGAGGATATCAAGATCTGGCCTCGGCCTTTTAAGGGGAACCTCTAGCTAGCCGACTCACTATAGGGATAATCGCCCTGAGCAAAGACC | 1.67 ± 0.0786 log2FC | 0.073 ± 0.082 log2FC |
| CTCGAGGATATCAAGATCTGGCCTCGGCAACCTAAAAGGAACCTCTAGCTAGCCGACTCACTATAGGGATAATCGCCCTGAGCAAAGACC | -0.715 ± 0.12 log2FC | 0.113 ± 0.099 log2FC |
| CTCGAGGATATCAAGATCTGGCCTCGGCATTTTACTCGGAACCTCTAGCTAGCCGACTCACTATAGGGATAATCGCCCTGAGCAAAGACC | 0.755 ± 0.0905 log2FC | 0.0783 ± 0.0882 log2FC |
| CTCGAGGATATCAAGATCTGGCCTCGGCGCGGGGGCGGGAACCTCTAGCTAGCCGACTCACTATAGGGATAATCGCCCTGAGCAAAGACC | -0.903 ± 0.133 log2FC | 3.63 ± 0.0947 log2FC |
| CTCGAGGATATCAAGATCTGGCCTCGGCATCTTAAAAGGAACCTCTAGCTAGCCGACTCACTATAGGGATAATCGCCCTGAGCAAAGACC | 1.62 ± 0.0869 log2FC | 0.00209 ± 0.0901 log2FC |
| CTCGAGGATATCAAGATCTGGCCTCGGCCTTTGGGCGGGAACCTCTAGCTAGCCGACTCACTATAGGGATAATCGCCCTGAGCAAAGACC | -0.932 ± 0.115 log2FC | 0.262 ± 0.0913 log2FC |
| CTCGAGGATATCAAGATCTGGCCTCGGCTTCCCACGCGGAACCTCTAGCTAGCCGACTCACTATAGGGATAATCGCCCTGAGCAAAGACC | – | 0.363 ± 0.0983 log2FC |
| CTCGAGGATATCAAGATCTGGCCTCGGCGCGTTGGCGGGAACCTCTAGCTAGCCGACTCACTATAGGGATAATCGCCCTGAGCAAAGACC | -1.07 ± 0.16 log2FC | 1.75 ± 0.117 log2FC |
